HCV inh = HCV inhibition | AID 651820 | Huh7.5.1 HCVcc-Cre infection, luciferase reporter, 44 h | Potency, µM (titrated, usually from 41.8 µM), inactives show top-dose activity change, negative = inhibition, most hits filed as inhibitors | 3.4% of 340,000 active
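Luciferase read-out (15 sec integration) after a 15 min room-temperature substrate step quantifies HCVcc-Cre infection. Cells, 1,000 per well, had compound added 4 h post-plating, then virus at ~0.5 moi, and were cultured 44 h.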
LASV entry inh = blocks Lassa virus binding to or entry into cells; Potency, µM (highest dose often 37.9 µM), inactives show at the highest dose activity change, negative = inhibition, usual class: inhibitors; Lassa virus pseudotype entry inhibition, cell reporter; AID 540256; 1.2% of 300,000 active; calls by dose curve; tested in HEK293 cells; further: nearly all actives have a fitted effect of over 50% in size
MARV entry inh = Marburg virus entry inhibition. Marburg virus pseudotyped entry inhibition, cell reporter. Potency, µM (doses to about 37.8 µM), for inactives: at the highest dose activity change, negative = inhibition, hits mostly inhibitors. 1.8% of 300,000 active; calls by dose curve; tested in HEK293 cells
Sm TGR block = blocks Schistosoma mansoni thioredoxin glutathione reductase; Q962Y6; purified TGR, DTNB reduction, TNB absorbance 405 nm; Potency, µM (titrated, usually from 114 µM), without a hit: at the top dose activity change, negative = inhibition, actives largely listed as inhibitors; 3% of 360,000 active; further: nearly all actives have a fitted effect of over 60% in size
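Kinetic colorimetric format: TGR-catalysed, NADPH-driven DTNB reduction monitored via TNB absorbance. Enzyme dispensed at 20 nM; compound exposure 15 min at room temperature before reaction start.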
RE007 growth inh = less growth of the S. pombe RE007 Vpr strain. S. pombe RE007 Vpr strain, BacTiter-Glo ATP luminescence, 24 h. Potency, µM (titrated, usually from 92.2 µM), without a hit: top-dose activity change, negative = less growth, usual class: inhibitors. 0.21% of 360,000 active; active means well fitted falling curve with a large enough effect; inconclusive means small, poorly fitted or top-dose-only effect; inactive means no such curve, though single readings can be large or run the other way; further: nearly all actives have a fitted effect of over 50% in size
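Fission yeast strain RE007, carrying one chromosomally integrated HIV-1 vpr copy, was seeded at OD 0.01 in PMG+AL medium with 23 nL pinned compound. After 24 h at 30 °C and 99% humidity, viability was read by BacTiter-Glo luminescence.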
FMDV antiviral = blocks foot and mouth disease virus; FMDV antiviral cell-based qHTS; Potency, µM (doses to about 57.9 µM), without a hit: at the top dose activity change, negative = inhibition, hits mostly inhibitors; 1.2% of 410,000 active; AID 1159524; calls by dose curve; tested in HEK293T cells; further: read-out not given here; nearly all actives have a fitted effect of over 45% in size
Starred values were filed as active, the others as inactive; u = inconclusive; x = not tested or not shown; [ ] = dose if it differs, or a comment. A selection: hits, their analogues and other compounds. The true share with any hit is near 7.2%. Unless noted, the call rests on the fitted dose curve; in most records, active means well fitted curve in the direction sought with a large enough effect; inconclusive means small, poorly fitted or top-dose-only effect, or another doubt; inactive means no such curve, though single readings can be large; an effect the other way counts as inactive or inconclusive. On the % scale 0 is the no-effect control and ±100 the full control effect; potency means the concentration at half of the fitted maximal effect.

SMILES | HCV inh | LASV entry inh | MARV entry inh | Sm TGR block | RE007 growth inh | FMDV antiviral
Oc1ccc(C(c2nnnn2C2CCCCC2)N2CCOCC2)cc1 (configuration not stated) | 16% | 1% | u | 2.8µM* | -12% | 6%
Cc1ccc(CC(=O)Nc2c(C(=O)N3CCN(c4ccccc4F)CC3)oc3ccccc23)cc1 | x | 0%[46.1 µM] | -15%[46.1 µM] | 45µM* | x | 25%
CC1CCC(C(C)C)C(OC(=O)Cn2c(-c3ccc(Br)cc3)[n+](C)c3ccccc32)C1 (configuration not stated) | u | u | u | -19% | 5% | u
O=C1CC(N2CCC(n3c(=O)[nH]c4ccccc43)CC2)C(=O)N1Cc1ccccc1 (configuration not stated) | -25% | 18% | 28% | -32% | -23% | -26%
CCCCNC(=O)C1CCCN(Cc2nc(-c3ccc(Cl)cc3)oc2C)C1 (configuration not stated) | x | -6%[46.1 µM] | 11%[46.1 µM] | 6% | x | u
CC(=O)Nc1cccc(OCCCNC(=O)c2ccc(F)cc2)c1 | -1% | x | x | 7% | 16% | 15%
Cc1sc2nc(SCC(=O)Nc3cccc(C(=O)O)c3)[nH]c(=O)c2c1C | -14% | 4% | 13% | -10% | 1% | -20%
COc1ccc(-c2nc(CCl)cs2)cc1 | -4% | x | x | -34% | -29% | 15%
COC(=O)C1=C(c2ccc(OC(F)(F)F)cc2)C[C@@H]2CC[C@H]1N2C(=O)N1CCCC1 | 13µM* | x | x | -18% | 9% | u
Cn1c(=O)c2ccccc2n2c(CCl)nnc12 | -4% | u | -16%[46.1 µM] | 32µM* | -22% | -27%
CC1CCC(NC(=O)c2ccc3c(c2)OCO3)CC1 (configuration not stated) | -8% | 3.5µM* | u | 5% | -8% | -25%
O=[N+]([O-])c1ccc(NN=Cc2cccc3ccccc23)nc1 | -28% | -6%[46.1 µM] | u | x | -13% | 16%
Cc1nc2ccccc2c2oc(C(=O)NCc3ccc4c(c3)OCO4)cc12 | 8.9µM* | x | x | 0% | 9% | u
O=c1c2ccccc2sn1-c1cccc(Cl)c1 | x | x | x | x | 10µM* | 2%
Cc1ccc(C(=O)Nc2cccc([N+](=O)[O-])c2)cc1S(=O)(=O)Nc1ccc(C(=O)O)cc1 | 7% | 1% | 7%[46.1 µM] | -2% | -3% | 13%
CC(C)NC(=O)C1(C)CSCC(=O)N1CC(F)(F)F (configuration not stated) | x | x | x | x | 14% | -8%
O=C(O)c1ccccc1OCCOc1ccccc1 | 0% | 4% | 9% | 6% | 4% | 5%
CCCCN=C[C@]12CCC(O)CC1(O)CCC1[C@@H]2CC[C@]2(C)[C@H](C3C=CC(=O)O3)CCC12O (some centres not stated) | 4.5µM* | u | 3.5µM* | 6% | 4% | -24%
Cc1nn2cc(-c3ccccc3)nc2s1 | 14% | u | u | 0% | -16% | x
CC(C)(C)NC(=O)C[C@H]1C[C@H](C(=O)N2CCCCC2)[C@@]2(CCc3ccccc3)c3[nH]c4ccc(Cl)cc4c3CCN2C1=O | 4% | x | x | x | 4% | -14%
Cc1ccc(S(=O)(=O)CCC(=O)N2CCN(c3ccc(Cl)cc3)CC2)cc1 | u | -27% | -12% | 13µM* | -4% | u
CCN(CC)CC(=O)Nc1sc(C)cc1C(=O)c1ccc(C)cc1 | u | -9% | u | 5% | -19% | -19%
O=C(O)CCNc1cc(N2CCN(C(=O)c3ccco3)CC2)c2noc3c2c1C(=O)c1ccccc1-3 | -2% | u | u | 16µM* | -16% | -17%
Cc1cn2c(=O)cc(COC(=O)c3cccc(NC(=O)COc4ccccc4)c3)nc2s1 | x | 11%[46.1 µM] | x | 3% | x | -13%
CCOC(=O)c1ccc(NC(=O)Cn2cc(C(=O)c3ccc(CC)cc3)c(=O)c3ccc(C)nc32)cc1 | x | -17%[46.1 µM] | x | -7% | x | -17%
SMILES | HCV inh | LASV entry inh | MARV entry inh | Sm TGR block | RE007 growth inh | FMDV antiviral
Cc1cc(C)c(S(=O)(=O)Oc2ccccc2[N+](=O)[O-])c(C)c1 | 10µM* | 3.2µM* | u | x | 9% | -26%
O=C(Nc1ccccc1)c1ccc(-c2ccccc2Cl)o1 | u | 6% | -11% | -2% | -5% | 42%
OCc1nc2ccccc2n1CC(O)Cn1ccc2ccccc21 (configuration not stated) | -8% | -22% | -12% | -16% | -3% | 28µM*
c1cc(CNCCc2ccc3c(c2)OCO3)ccn1 | -6% | x | x | 45µM* | 3% | -17%
CN(CC(=O)NCCc1ccc(S(N)(=O)=O)cc1)Cc1c(F)cccc1Cl | -4% | x | 0%[46.1 µM] | 9% | -1% | -4%
O=C(NCc1ccc(Cl)cc1)c1ccc(-c2ccccc2C(F)(F)F)o1 | -4%[8.37 µM] | 5.2µM* | 11% | -15% | -6% | -19%
CCOc1ccccc1C(=O)NCc1ccc2c(c1)CCN2C(=O)c1ccccc1 | x | u | x | 2% | x | -28%
COc1cc(=O)n2c(c1C(=O)NC(C)c1ccco1)CCN(C(=O)c1ccccc1SC)CC2 (configuration not stated) | x | x | x | x | x | 23%
COC/C=C/C1=CC2=CC(=O)C(C)(OC(=O)C3CCCC3)C(=O)C2=CO1 (configuration not stated) | -9% | x | x | 3.5µM* | -20% | 0%
O=[N+]([O-])c1cc(S(=O)(=O)N2CCCCCC2)ccc1F | u | u | 11µM* | 22µM* | 0% | u
Cc1ccc(CN2CCN(CCCc3ccccc3)CC2CCO)cc1 (configuration not stated) | 7% | x | x | -1% | 0% | -22%
CCc1ccc(C(c2ccccc2)c2c(C)[nH]c3ccccc23)s1 (configuration not stated) | x | 4%[46.1 µM] | x | -19% | x | -29%
Cc1cc(CNC(=O)c2cnn(-c3nccc(-c4ccc5c(c4)OCO5)n3)c2C2CC2)on1 | x | x | x | x | x | 30%
CCCN1CCN(c2ncnc3scc(C4COc5ccccc5O4)c23)CC1 (configuration not stated) | u | u | u | -3% | -8% | u
CCc1ccc(-c2nc(CSCC(=O)NCc3ccco3)c(C)o2)cc1 | -18% | u | u | 28µM* | 38% | -30%
CCOC(=O)c1c(-c2ccccc2)csc1NC(=O)c1cc(-c2ccc(Br)cc2)on1 | x | 2%[46.1 µM] | u | -1% | x | 9%
Cc1ccc(S(=O)(=O)N2CCCC(C(=O)N(Cc3cccs3)C3CC3)C2)cc1 (configuration not stated) | 16µM* | u | 5% | u | 0% | u
COc1cc(CN2CCC3(CCC(CNC(=O)c4ccccc4)O3)CC2)cc(OC)c1 (configuration not stated) | x | x | x | x | x | -10%
CCc1c(C)nc2cc(-c3ccc(OC)c(OC)c3)nn2c1NCC1CC1 | 11µM* | u | u | 6% | 26% | -17%
Cc1ccccc1NC(=O)CCl | -17% | x | x | 22µM* | 7% | u
COC(=O)c1cccc(CN2C(=O)SC(Nc3ccccc3C)C2=O)c1 (configuration not stated) | x | -8%[46.1 µM] | -2%[46.1 µM] | 4% | x | -6%
CCOc1cccc(C(=O)Nc2ccc3oc(-c4cccnc4)nc3c2)c1 | 10µM* | 0%[46.1 µM] | -7%[46.1 µM] | 12% | 2% | u
COC(=O)c1[nH]c2cc(C)ccc2c1NC(=O)CN1CCc2cc(OC)c(OC)cc2C1 | u | u | u | -11% | 13% | 22µM*
